# Key:
# Experiment in all cases: PBM binding z-score (relative to random genomic background probes); higher = stronger binding; sequences stand for … in GC…GCGATTGACAGCGTAGAATGAAGG
# [1] = tested on: FXR:RXRa (NR concentration 270 nM, RXRa partner concentration 90 nM)
# Summary of the method: (§1)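 Ligand-free nuclear receptor dimers were applied to custom Agilent 4×180K protein-binding microarrays whose double-stranded probes carried direct-repeat seeds, single-nucleotide variants, half-site ablations and random human genomic background sequences in 34-nt variable regions. Incubation lasted 1 h. Binding z-scores were computed against the random background probes from regression-normalized fluorescence.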
# [2] = tested on: LXRa:RXRa (NR concentration 270 nM, RXRa partner concentration 90 nM)
# Summary of the method: as §1
# [3] = tested on: LXRa homodimer (NR concentration 270 nM)
# Summary of the method: as §1
# [4] = tested on: LXRb:RXRa (NR concentration 270 nM, RXRa partner concentration 90 nM)
# Summary of the method: as §1
# [5] = tested on: LXRb homodimer (NR concentration 270 nM)
# Summary of the method: as §1
# [6] = tested on: PPARa:RXRa (NR concentration 270 nM, RXRa partner concentration 90 nM)
# Summary of the method: as §1
# [7] = tested on: PPARg:RXRa (NR concentration 180 nM, RXRa partner concentration 90 nM)
# Summary of the method: as §1
# [8] = tested on: PPARg:RXRa 270nM:90nM, anti-RXR (NR concentration 270 nM, RXRa partner concentration 90 nM)
# Summary of the method: as §1
# [9] = tested on: PPARg:RXRa 30nM:10nM, anti-RXR (NR concentration 30 nM, RXRa partner concentration 10 nM)
# Summary of the method: as §1
# [10] = tested on: PPARg:RXRa 90nM:30nM, anti-RXR (NR concentration 90 nM, RXRa partner concentration 30 nM)
# Summary of the method: as §1
# [11] = tested on: PPARg:RXRa DBDmut IVT, anti-RXR (DBD mutation: RXRa K156A/R161A, NR concentration 270 nM, RXRa partner concentration 90 nM)
# Summary of the method: as §1
# [12] = tested on: PPARg:RXRa IVT, anti-PPARg (NR concentration 270 nM, RXRa partner concentration 90 nM)
# Summary of the method: as §1
# [13] = tested on: PPARg DBDmut:RXRa IVT, anti-PPARg (DBD mutation: PPARg1 K132A/R137A, NR concentration 270 nM, RXRa partner concentration 90 nM)
# Summary of the method: as §1
# [14] = tested on: PPARg DBDmut IVT, anti-PPARg (DBD mutation: PPARg1 K132A/R137A, NR concentration 270 nM)
# Summary of the method: as §1
# [15] = tested on: PPARg homodimer (NR concentration 180 nM)
# Summary of the method: as §1
# [16] = tested on: PXR:RXRa (NR concentration 270 nM, RXRa partner concentration 90 nM)
# Summary of the method: as §1
# [17] = tested on: PXR homodimer (NR concentration 270 nM)
# Summary of the method: as §1
# [18] = tested on: RARa:RXR (NR concentration 270 nM, RXRa partner concentration 90 nM)
# Summary of the method: as §1
# [19] = tested on: RARa homodimer (NR concentration 270 nM)
# Summary of the method: as §1
# [20] = tested on: RARb:RXRa (NR concentration 270 nM, RXRa partner concentration 90 nM)
# Summary of the method: as §1
Sequence,PBM binding z-score [1],PBM binding z-score [2],PBM binding z-score [3],PBM binding z-score [4],PBM binding z-score [5],PBM binding z-score [6],PBM binding z-score [7],PBM binding z-score [8],PBM binding z-score [9],PBM binding z-score [10],PBM binding z-score [11],PBM binding z-score [12],PBM binding z-score [13],PBM binding z-score [14],PBM binding z-score [15],PBM binding z-score [16],PBM binding z-score [17],PBM binding z-score [18],PBM binding z-score [19],PBM binding z-score [20]
ATCGAAAGGTCGTGAGTTGAGTATACAGAAAGGC,4.98,3.53,0.0498,2.99,0.743,4.84,3.55,3.9,1.82,2.85,-0.00462,1.66,1.4,1.03,1.91,3.2,0.152,3.9,0.363,3.82
TGAATGAGGTTAAAGATCGGGGAACGTGGCGTCG,2.84,2.61,-0.0577,1.64,0.61,4.29,4.54,5.57,3.66,5.49,2.68,3.12,1.11,-0.0519,0.857,1.55,0.231,2.5,0.262,2.15
CCTACTGGACCATTCAGAGGTCATTGATCATATG,3.05,4.64,6.93,3.96,1.41,3.7,0.988,2.16,0.466,1.38,2.24,1.98,0.483,0.13,3.36,4.92,3.43,4.69,1.66,2.8
TAGCCTAGGTCCTGCGGGCCAGTATAGTGTCGGC,-1.69,-1.08,-1.14,-1.49,-1.06,-1.2,-0.732,-0.789,-0.922,-1.13,-1.61,-0.181,-1.11,-0.969,-1.72,-0.971,-1.03,-0.898,-1.52,-0.954
CCAGACAGGTGAAAAGGTAACTCAGCCTCGATTA,0.33,0.666,-0.0851,0.744,-0.438,2.09,1.27,2.24,0.682,1.77,1.6,1.25,-0.262,-0.729,1.18,0.509,0.481,1.45,1.21,1.43
CAAAGTAGGTCACAGAGGTCAAAGTCCGTGCGTA,7.06,6.7,7.7,6.5,2.52,6.75,10.4,8.33,7.56,8.58,8.54,8.94,1.99,2.62,4.88,6.71,10.8,7.4,2.67,5.14
GCTGGTAGGTCAGGTTGGTCAGCTAACGGGTACG,1.28,1.03,0.172,0.929,-0.0209,2.05,1.44,1.88,0.102,1.02,3.54,3.65,-0.271,0.163,1.32,0.581,0.431,0.986,0.462,3.16
GCATATAGGTAATACAAGGTGAAAGTTCGATTGT,1.05,2.54,0.814,1.37,-0.201,2.67,3.47,4.13,2.29,3.58,3.93,3.61,1.22,1.17,1.2,1.86,0.639,2.6,1.1,0.778
TCTTGTAGATCAAGCAGGTTAAGAACGCCTGAGT,0.558,0.44,-0.0745,0.534,-0.492,0.851,-0.197,1.21,2.6,1.7,1.42,0.613,-0.194,-0.44,-0.0997,0.399,0.197,0.48,-0.305,0.23
ACTAGTTGGTCAGCTGAGGTCACATACAATTCGG,2.13,2.95,2.7,3.37,0.543,3.41,1.77,1.98,0.658,1.17,1.59,2.44,0.89,0.482,2.09,5.26,1.85,4.17,0.305,3.4
GCTTACGGGTCTAAGGTTATAGCATGAATAGAAT,0.749,0.664,-0.0717,1.2,-0.249,2.66,3.28,4.67,3.06,4.64,0.0529,0.754,0.306,0.266,0.501,0.939,0.427,1.66,0.142,1.02
TCTCGTAGATCAAGCAGGTTAAGAAAGCCTGAGT,-0.462,-0.196,-0.257,-0.0905,-1.19,0.4,-0.54,0.861,2.47,1.83,1.63,-0.598,-0.611,-0.106,-0.511,0.225,-0.267,0.111,-0.712,-0.255
TAGCCTAGGTCATTCAGGGGACAGTATAGAAAGC,4.83,4.05,1.41,3.39,1.57,3.96,2.88,2.81,0.785,1.62,2.17,3.28,0.412,0.909,1.58,2.58,0.0541,3.72,0.228,4.09
ATCTCTAGGTAAAGATACTTCAGTGAATGCAAAT,0.262,0.149,0.0511,0.403,0.44,0.361,0.884,0.723,0.521,0.608,1.8,1.32,1.1,1.13,0.534,0.635,0.252,0.522,0.591,-0.033
GCTATTAGTTGACAGGGCAACCGAATGATTCTCG,-0.301,-0.298,-0.0236,-0.0105,-0.293,0.0349,0.532,0.626,-0.199,0.442,0.297,0.029,0.0418,0.353,0.467,-0.171,0.105,-0.228,0.00268,0.489
CAGCCTAGGTCAGGGCCAATATAGGAGGAACGTT,1.73,0.833,-0.284,0.824,-1.05,2.05,1.37,1.22,0.246,0.449,1.3,1.88,-0.288,-1.23,0.413,0.404,-0.114,0.941,0.127,3.5
ACTAGCAGGCCTAGTTTGGGTCACTCAAACAAAG,-0.223,-0.267,-0.434,0.356,-0.757,1.13,-0.314,0.138,-0.572,-0.184,-0.402,0.669,-0.351,-1.26,-0.416,0.282,-0.591,1.1,-0.718,0.83
AGAATGAGGTTATACGTAGATCAGGGGAGAAAGT,1.99,1.93,0.147,1.96,0.558,3.05,1.83,2.06,0.697,1.06,4.24,2.13,1.07,0.577,0.74,1.36,0.423,1.87,1.13,1.45
AATACAGGGTCACTAGGCCAGAATAGGTACGAAT,6.2,5.06,1.04,4.11,1.02,5.95,7.89,6.5,2.7,5.33,3.44,5.78,1.66,1.79,2.05,3.16,0.787,4.21,1.45,4.27
TCGAGTAGGTTAGGGGCCTTCAGAATGGCGTCGA,-0.193,-0.323,-0.797,-0.221,-0.986,0.54,0.638,2.19,0.926,2.03,1.32,1.07,-0.729,-0.939,-0.145,-0.478,-0.829,-0.114,-1.13,0.24
AGTACAGGGTCATCGTAGGCCAGAGTACGCACAG,7.3,5.7,0.868,4.07,1.05,5.87,6.41,5.7,2.18,4.41,1.41,3.74,2.14,0.916,3.28,4.88,0.894,5.21,0.349,4.46
CGTCCAAGTTCAGCAGGTCAGTGAAAGCGACGTG,2.28,2.06,1.12,1.53,-0.267,2.49,0.395,1.17,-0.436,0.285,0.444,0.339,-0.163,-0.669,1.77,2.59,1.6,2.38,0.583,3.75
CTCGAAAGGTCGGTTGAGGTGAGAATACGGATAA,3.46,1.74,-0.255,1.42,0.119,2.77,0.632,1.34,0.543,0.887,-0.0519,0.993,0.334,0.0546,0.742,3.13,0.108,2.11,0.173,2.98
CCTTACGGGTCACTCCAGGCTATAGCATCGGAGT,4.45,5.59,-0.324,2.91,-0.145,4.07,2.95,3.31,0.716,1.9,2.55,3.11,-0.0425,-0.418,0.988,3.3,-0.213,3.16,0.0642,3.51
GCGGACAGGTGAAACGCAGGTAACTCAGGGTGGC,-0.363,-0.0756,-0.541,-0.243,-1.43,0.799,0.338,-0.205,-1.01,-0.756,1.08,0.64,-0.773,-1.81,-0.69,-0.362,-0.597,0.177,-1.07,0.934
CGTCCCAGGTCATAGGAGGTCAGTGAAGACAGAT,5.9,6.34,4.26,5.07,0.872,4.83,3.87,4.13,1.16,2.74,1.76,3.65,0.856,0.281,3.83,6.15,2.57,4.89,2.28,4.5
TCATATAGGTAATGCAGGTGAAAGTCGGCATCTA,0.698,0.973,0.228,0.199,-0.224,2.23,1.65,2.58,3.86,2.86,4.18,4.3,0.872,1.17,0.782,0.415,0.211,0.602,0.52,0.41
TCAGACATGTGAAGGTAACTCAGGTACGCAGTCG,0.329,1.23,-0.167,0.691,-0.43,0.662,0.745,1.37,3.48,2.63,1.82,-0.0574,0.0996,0.0128,-0.0995,0.383,-0.196,0.493,0.114,0.199

# From the supplement of paper PMC6555819
